In PubChem BioAssay:
For some of these results: Results with a measured potency or affinity are listed apart. Activity calls are given as the source filed them.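 How the source made its calls, unless noted: active means compounds killing one labelled cell type while sparing the other, by normalised counts and ratio limits, not self-fluorescent; inactive means the rest.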 Peptide text beside a SMILES is read from it.

Legend:
[1] = P. berghei load reduction in hepatocytes – cell-based, HepG2, luciferase luminescence, HepG2 viability, primary screen (AID 624349; in the data active means parasite load remaining mostly below about 12%, no sharp cut-off; inactive means mostly above about 10%;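 further: 100% = mean of DMSO negative control wells on the same plate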); conditions: P. berghei liver stage in HepG2, luciferase luminescence, concentration not given here; parasite load remaining: stronger effect = lower value; viability: measured here: HepG2 viability without parasites
[2] = molecular target: 6-phosphogluconate dehydrogenase, decarboxylating (Homo sapiens) (UniProt P52209); test: inhibition of human phosphogluconate dehydrogenase – biochemical, recombinant enzyme, NADPH absorbance, primary screen (AID 1159550;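 active means at least 20% inhibition of 6-phosphogluconate dehydrogenase activity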); conditions: recombinant 6PGD, NADPH absorbance 341 nm; at 10 µM; stronger effect = higher value
Chain of 6-phosphogluconate dehydrogenase, decarboxylating (Homo sapiens) (P52209 whole entry, looked up): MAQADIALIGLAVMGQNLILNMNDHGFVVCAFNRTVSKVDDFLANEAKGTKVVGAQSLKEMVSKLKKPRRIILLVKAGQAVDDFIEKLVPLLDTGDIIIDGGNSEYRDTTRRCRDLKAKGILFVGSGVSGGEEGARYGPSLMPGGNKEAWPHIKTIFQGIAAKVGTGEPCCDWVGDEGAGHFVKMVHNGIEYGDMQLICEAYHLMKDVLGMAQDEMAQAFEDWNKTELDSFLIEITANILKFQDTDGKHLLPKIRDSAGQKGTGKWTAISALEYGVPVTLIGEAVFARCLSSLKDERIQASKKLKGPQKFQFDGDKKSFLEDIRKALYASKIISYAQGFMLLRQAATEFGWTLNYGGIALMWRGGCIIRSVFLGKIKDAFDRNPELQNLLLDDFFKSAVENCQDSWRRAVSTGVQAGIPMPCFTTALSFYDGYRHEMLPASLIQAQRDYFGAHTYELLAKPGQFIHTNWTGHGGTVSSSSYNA

[3] = EMT-state selective cytotoxicity in co-culture – imaging, PC-3E GFP, TEM4-18 mCherry, primary screen (AID 1345086); conditions: PC-3E GFP / TEM4-18 mCherry co-culture, imaging cell counts, at 1 µM; for red/green cell ratio (normalised): actives lie on both sides, counts scaled to control wells, 1 = unselective;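 on all read-outs here: cells exposed to compound for 72 h before imaging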;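 on red/green cell ratio (normalised): normalised mesenchymal count divided by normalised epithelial count so high means epithelial killing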
[4] = molecular target: Mitogen-activated protein kinase 7 (Homo sapiens) (UniProt Q13164); test: Gal4-ERK5 driven luciferase induction – cell-based, HTS, primary screen (AID 1508626;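 active means luciferase signal above three times the same-plate solvent-only control wells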;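 further: luciferase driven by Gal4-ERK5 fusion binding five Gal4 sites before minimal TATA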); conditions: HeLa Gal4-ERK5 transactivation, 18 h, at 5 µM, stronger effect = higher value
Chain of Mitogen-activated protein kinase 7 (Homo sapiens) (Q13164 whole entry, looked up, the tested form may be a part): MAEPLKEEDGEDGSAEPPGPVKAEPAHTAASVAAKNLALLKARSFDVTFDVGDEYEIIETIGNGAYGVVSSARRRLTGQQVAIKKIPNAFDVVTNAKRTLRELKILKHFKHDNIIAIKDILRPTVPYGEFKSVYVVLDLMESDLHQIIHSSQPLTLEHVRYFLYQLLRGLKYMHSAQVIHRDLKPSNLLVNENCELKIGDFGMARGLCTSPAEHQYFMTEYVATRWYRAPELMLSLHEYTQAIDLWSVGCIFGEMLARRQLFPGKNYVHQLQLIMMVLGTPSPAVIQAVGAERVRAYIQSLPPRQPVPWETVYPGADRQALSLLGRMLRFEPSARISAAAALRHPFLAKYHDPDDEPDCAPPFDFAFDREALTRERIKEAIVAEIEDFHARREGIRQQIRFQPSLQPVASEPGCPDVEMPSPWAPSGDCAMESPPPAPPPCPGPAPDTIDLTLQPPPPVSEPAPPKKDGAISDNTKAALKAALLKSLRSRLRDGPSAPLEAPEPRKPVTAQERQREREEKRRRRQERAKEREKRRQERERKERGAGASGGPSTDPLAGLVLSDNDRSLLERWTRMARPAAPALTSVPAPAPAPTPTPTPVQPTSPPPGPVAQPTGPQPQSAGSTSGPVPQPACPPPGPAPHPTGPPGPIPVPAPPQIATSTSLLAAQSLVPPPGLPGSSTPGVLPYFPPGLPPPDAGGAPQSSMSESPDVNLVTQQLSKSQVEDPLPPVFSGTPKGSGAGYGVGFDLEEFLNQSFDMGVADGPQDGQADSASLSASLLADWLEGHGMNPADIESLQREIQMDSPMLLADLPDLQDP

[5] = blockers of polyQ-driven CASP3 activation – cell-based (AID 1583); conditions: polyglutamine-induced caspase-3 activation, cell assay; stronger effect = higher value;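 tested at 10 µM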
[6] = yeast 75Q aggregation reduction – 75Q-TubU reporter (AID 1593); conditions: Yeast 75Q polyglutamine aggregation reporter
[7] = restoration of touch response, mutant HTT neurons – whole organism, C. elegans mechanosensory neurons, N-terminal huntingtin (AID 1599); conditions: C. elegans polyQ-huntingtin mechanosensory neurons, stronger effect = higher value
[8] = blockers of cytochrome c efflux from mitochondria – biochemical, purified mitochondria (AID 1603); conditions: stronger effect = lower value;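 further: mouse liver mitochondria challenged with calcium chloride; signal normalized to the plate average as 100%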
[9] = polyglutamine aggregate formation blockers (AID 1604); conditions: polyglutamine-induced protein aggregation inhibition assay; stronger effect = higher value; tested at 2.5 µM
[10] = glutamate transport activators, MN-1 cells, MN-1 cell line (AID 1612); conditions: MN-1 motor neuron cells, stronger effect = higher value;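 further: tested at 1 µM final; 0% = mean of DMSO vehicle wells on each plate; positive means more glutamate uptake than control and negative means less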
[11] = 75Q-TubH aggregate inhibition, S. cerevisiae, yeast (AID 1616); conditions: S. cerevisiae 75Q-TubH polyglutamine aggregation suppression; stronger effect = higher value
[12] = GFP-Q80 aggregate reduction, neuronal-like cells, cell-based, NGF-treated PC12, GFPQ80 (AID 1614); conditions: PC12 NGF-treated GFP-polyQ80 inclusion reduction;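 further: lower means fewer inclusions and 0 means no inclusions at all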
[13] = measured here: epithelial PC-3E GFP cell survival
[14] = measured here: mesenchymal TEM4-18 mCherry cell survival

Compound | parasite load remaining [1] | viability [1] | inhibition [2] | red/green cell ratio (normalised) [3] | normalised cell number [3, 13] | normalised cell number [3, 14] | luciferase signal [4] | inhibition [5] | score [6] | rescue above control [7] | cytochrome c release ratio [8] | inhibition of aggregation [9] | glutamate uptake change [10] | aggregation suppression score [11] | inclusion score [12]
O=C(/C=C/c1ccccc1)c1ccc(O[C@@H]2O[C@H](CO)[C@@H](O)[C@H](O)[C@H]2O)cc1O | 121% (inactive) | 96.4% | 4.22% (inactive) | 1 (inactive) | 0.9 | 0.9 | 76 AU (inactive) |  |  |  |  |  |  |  | 
COC1=CC(=O)C=C(OC)C1=O | 122% (inactive) | 94.3% | 1.73% (inactive) | 0.91 (inactive) | 0.92 | 0.84 | 112 AU (inactive) |  |  |  |  |  |  |  | 
CC(C)=CCc1c2c(c3occ(-c4ccc(O)c(O)c4)c(=O)c3c1O)C=CC(C)(C)O2 |  |  | 10.7% (inactive) | 0.76 (inactive) | 1.03 | 0.78 | 108 AU (inactive) | -8.52% | -0.59 | -11.4 | 1.28 | 45.6% | 0.58% | -1.07 | 
C=NC(C(=O)NC1C(=O)N2C1SC(C)(C)C2C(=O)O)c1ccccc1 (stereo not given) | 130% (inactive) | 74.4% | -2.44% (inactive) | 1.12 (inactive) | 0.88 | 0.99 |  | 15.2% | 0.85 | -2.5 | 0.48 | 82% | 4.77% | 0.649 | 2
COc1cc(C)c2c(=O)cc(-c3ccccc3)oc2c1 |  |  | 5.95% (inactive) | 0.85 (inactive) | 1.28 | 1.09 |  | 15.2% | -1.86 | 16.3 | 1.19 | 86.2% | -16.6% | -0.775 | 1
CC(C)C[C@H](N)C(=O)N[C@@H](C)C(=O)O (H-Leu-Ala-OH) |  |  | 3.68% (inactive) | 0.74 (inactive) | 1.26 | 0.93 | 16 AU (inactive) |  |  |  |  |  |  |  | 
CON |  |  | 3.11% (inactive) | 1.03 (inactive) | 1.15 | 1.18 | 124 AU (inactive) | -5.62% | 1.4 | -6.41 | 0.58 | -9.7% | 19.3% | 1.29 | 2
